Results filed as inconclusive are left out. Calls of active or inactive are those of the source. The call rests on the fitted dose curve; in most records, active means well fitted cell-killing curve with a large enough effect in the repeat runs; inconclusive means weak or mixed curves, or effect the other way; inactive means flat fitted curve, though single readings scatter.
Test: qHTS RealTime-Glo MT Cell Viability Assay in HEK293 cells - 40 hour (AID 1224874); further: nearly all actives have a fitted effect of over 50% in size
Conditions: RealTime-Glo luminescence; max response: active compounds read low
Excerpt: U.S. Tox21 Program National Center for Advancing Translational Sciences [NCATS] NIH Chemical Genomics Center [NCGC] U.S. Environmental Protection Agency [EPA] National Institutes of Environmental Health Sciences [NIEHS] National Toxicology Program [NTP] U.S. Food and Drug Administration [FDA] Tox21 Assay Overview: Measure of cell viability is critical in the cell-base assay. Analysis of cell viability is necessary for the characterization of cell responses to cytotoxic drugs and environmental stress. A RealTime-Glo MT Cell Viability Assay to monitor cell viability in real time of continues cell culture during 40 hours of compound treatment was used to screen Tox21 10K library compounds in Hek293 cells. The RealTime-Glo MT Cell Viability Assay is a nonlytic, homogeneous, bioluminescent method to measure cell viability in real time using a simple, plate-based method. The assay involves adding NanoLuc luciferase and a cell-permeant prosubstrate to cells in culture. Viable cells reduce the proprietary prosubstrate to generate a substrate for NanoLuc luciferase. This substrate diffuses from cells into the surrounding culture medium, where it is rapidly used by the NanoLuc Enzyme to produce a luminescent signal. The signal correlates with the number of viable cells, making the assay well suited for cytotoxicity studies.
Tox21 Assay Protocol Summary: The mixture of Hek293 cell suspension and reagents were dispensed at 600cells/6 ul/well in 1536-well tissue culture treated black solid bottom plates using a Multidrop dispenser. After the assay plates were incubated at a 37 C/5% CO2 incubator for 5 hours, 23 nL of compounds dissolved in DMSO, positive and negative controls was transferred to the assay plate by a pintool work station. The plates were incubated at 37 C for 40 hours. The luminescence intensity were measured at 0h, 8h, 16h, 24h, 32h and 40h time points using ViewLux plate reader during compound treatment.
On the % scale 0 is the no-effect control and ±100 the full control effect; potency means the concentration at half of the fitted maximal effect.

Structure (SMILES) | max response | Potency
CCCCCCCCCCCCCCCCN | 11.5% (inactive) | –
C[Si](C)(C)O[Si](C)(C)O[Si](C)(C)C | 7.13% (inactive) | –
CC(CCl)OC(C)CCl (stereo not given) | -1.61% (inactive) | –
CCC(C(=O)O)c1ccc(N2Cc3ccccc3C2=O)cc1 (stereo not given) | -1.19% (inactive) | –
CC(C)NC(=O)c1ccccc1N | 0.226% (inactive) | –
CO[C@@H]1COCC[C@@H]1N[C@@H]1CC[C@@](C(=O)N2CCc3ncc(C(F)(F)F)cc3C2)(C(C)C)C1 | – | 17.3 µM (active)
Cc1c(Cl)cccc1[N+](=O)[O-] | -7.04% (inactive) | –
COc1ccc(CN(CCN(C)C)c2ncccn2)cc1 | 4.01% (inactive) | –
C/C(=C\C(C)CC(C)CC(C)C)C1CC(=O)OC1=O (stereo not given) | -12% (inactive) | –
CCCCCCCCCCCCCCCCCCCl | 5.75% (inactive) | –
CCCC1CCCC(=O)O1 (stereo not given) | 0.877% (inactive) | –
CCOC(OCC)OCC | -1.36% (inactive) | –
CC/C=C\CCO | 15.9% (inactive) | –
NC(=O)c1ccccc1C(N)=O | – | 31 µM (active)
CCc1cnc(C(=O)O)c(C(=O)O)c1 | 5.23% (inactive) | –
C/C(=C(\CCO)SS/C(CCO)=C(\C)N(C=O)Cc1cnc(C)nc1N)N(C=O)Cc1cnc(C)nc1N | 7.21% (inactive) | –
O=C(c1ccco1)N1CCNCC1 | 3.57% (inactive) | –
CCC[Si](OC)(OC)OC | -8.66% (inactive) | –
CC(Cc1ccccc1)(NC(=O)CN)c1ccccc1 (stereo not given) | -3.14% (inactive) | –
CC(=O)Nc1ccccc1O | 2.65% (inactive) | –

Structure (SMILES) | max response | Potency
CC(C)(C(=O)O)c1ccc(C(O)CCCN2CCC(C(O)(c3ccccc3)c3ccccc3)CC2)cc1 (stereo not given) | 1.75% (inactive) | –
O=Cc1ccc([N+](=O)[O-])cc1 | 7.58% (inactive) | –
FC(F)(Cl)C(F)(Cl)Cl | 10.2% (inactive) | –
Nc1ccc(F)cc1F | -13.8% (inactive) | –
C=CC(=O)OCCCCCCCCCC | 12.1% (inactive) | –
CC(C)CC(C)(C)C | -17.8% (inactive) | –
C(/C=C/C=C/Nc1ccccc1)=Nc1ccccc1 | -15.7% (inactive) | –
c1ccc(-c2ccc(-c3ccccc3)cc2)cc1 | 0.336% (inactive) | –
Cc1ccc(S(=O)(=O)NC(=O)NC2CCCC2)cc1 | 0.385% (inactive) | –
CCC(=O)O[C@]1(C(=O)COC)[C@@H](C)C[C@H]2[C@@H]3CCC4=CC(=O)C=C[C@]4(C)C3(F)[C@@H](O)C[C@@]21C (stereo not given in full) | -19.2% (inactive) | –
O=C(O)c1ccc2cc(O)ccc2c1 | -17.3% (inactive) | –
CC(C)Cc1nccs1 | 3.56% (inactive) | –
CC(=O)CC/C=C(\C)CC/C=C(\C)CC/C=C(\C)CCC=C(C)C | 4.5% (inactive) | –
CC(=O)c1cccnc1 | -6.53% (inactive) | –
CC(=O)Nc1cccc(N)c1 | 15% (inactive) | –
CC(CN=Cc1ccccc1O)N=Cc1ccccc1O (stereo not given) | 0.376% (inactive) | –
CCC1=C(C)CN(C(=O)NCCc2ccc(S(=O)(=O)NC(=O)NC3CCC(C)CC3)cc2)C1=O (stereo not given) | -23% (inactive) | –
Cc1ccc(Cl)c(OCC(O)CNC(C)(C)C)c1 (stereo not given) | 1.75% (inactive) | –
CC(O)CN (stereo not given) | 1.55% (inactive) | –
C/C=C1\[C@H]2C=C(C)C[C@]1(N)c1ccc(=O)[nH]c1C2 | -2.81% (inactive) | –

— PubChem BioAssay (Tox21)
